HDAC3 inh = blocks human histone deacetylase 3; O15379; recombinant HDAC3, fluorogenic peptide/trypsin coupled, fluorescence; inhibition, % at 8.3 µM; actives 0.15% (n = 320,000); in the data active means inhibition above about 26%, passing the limit was not always enough
SUMO Mot1 rescue = inhibitors of SUMOylation pathway: yeast Mot1-301 growth rescue; growth rescue, % at 18.8 µM; S. cerevisiae Mot1-301 growth rescue, ATP luminescence, 38.5C; percent above DMSO median, 100 means doubled; actives 1% (n = 320,000); AID 2716;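 active means every valid replicate shows activation above 250% relative to neutral control wells; inactive means the rest, any valid replicate at or below 250%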
PvdQ inh = blocks Pseudomonas aeruginosa PvdQ acylase activity; purified PvdQ acylase, fluorescence plate reader; inhibition, % at 10 µM; actives 0.063% (n = 340,000); in the data active means inhibition above about 30%, passing the limit was not always enough
JMJD2C inh = blocks human GASC-1 demethylase activity | inhibition, % at 2.35 µM | actives 0.069% (n = 330,000) | AID 2099 | GST-JMJD2C(1-420) H3K9me3 demethylation, DELFIA europium;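 active means more than half of a compound's replicate wells show inhibition beyond 50%, single wells judged on their own value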;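 further: signal counts dimethyl H3K9 product captured on neutravidin plate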
Target sequence (Q9H3R0 1-420 limits assumed): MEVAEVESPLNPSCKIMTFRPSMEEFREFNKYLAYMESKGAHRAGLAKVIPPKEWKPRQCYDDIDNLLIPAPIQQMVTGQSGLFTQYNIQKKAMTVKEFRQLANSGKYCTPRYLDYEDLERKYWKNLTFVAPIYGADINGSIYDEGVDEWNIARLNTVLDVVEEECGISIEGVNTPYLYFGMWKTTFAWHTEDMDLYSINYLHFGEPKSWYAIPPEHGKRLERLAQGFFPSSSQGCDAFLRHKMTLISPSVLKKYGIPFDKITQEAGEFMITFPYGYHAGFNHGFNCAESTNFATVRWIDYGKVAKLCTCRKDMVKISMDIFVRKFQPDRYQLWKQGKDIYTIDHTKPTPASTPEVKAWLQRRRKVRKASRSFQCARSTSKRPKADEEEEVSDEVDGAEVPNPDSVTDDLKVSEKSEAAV
pCIP destab = p/CIP protein destabilization. AID 1984. F442A p/CIP-EGFP cells, EGFP fluorescence, 16 h. Q05BA5. actives 0.01% (n = 290,000). decrease of EGFP signal, % at 10 µM;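 active means EGFP signal decrease of at least 30% at 10 µM or well 3 SD below plate mean, unless failing retest; inactive means the rest, including hits failing retest or dose response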
PHOSPHO1 inh = PHOSPHO1 (human) inhibition | recombinant PHOSPHO1, absorbance phosphatase assay | inhibition, % at 13.3 µM | AID 1565 | actives 1.1% (n = 290,000); in the data active means inhibition above about 60%
Target sequence (Q8TCT1 whole entry, looked up): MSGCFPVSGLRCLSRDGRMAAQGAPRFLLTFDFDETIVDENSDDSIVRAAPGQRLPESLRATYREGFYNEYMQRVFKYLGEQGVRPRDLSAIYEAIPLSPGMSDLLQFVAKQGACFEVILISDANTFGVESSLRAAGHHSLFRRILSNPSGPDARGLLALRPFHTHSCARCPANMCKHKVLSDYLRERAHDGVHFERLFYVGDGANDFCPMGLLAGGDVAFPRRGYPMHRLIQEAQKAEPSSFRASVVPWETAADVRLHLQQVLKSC
Yeast Mot1 SUMO = yeast SUMO pathway inhibition in dose response; growth activity, percent, % at 42 µM; shares compounds with SUMO Mot1 rescue; 2,300 tested, under 10 active; S. cerevisiae Mot1-301 galactose growth, ATP luminescence, 24 h; -100 = growth of slx-deleted rescue strain;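 active means Signal drops as the depositor expects, and the fitted half-maximal dose is no more than ten times the top valid tested dose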;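 further: more negative values mean stronger growth rescue toward the control strain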
Large screens that a line does not name were inactive (follow-up assays come after a bar, where shown). In the library only some 2.2% were active in any assay of this set; here they are far more common.

COc1cc2c(=O)n(CCC(=O)NCC3CCCO3)c(=O)n(CC(=O)Nc3ccccc3C)c2cc1OC (stereo not drawn)	SUMO Mot1 rescue 444 | Yeast Mot1 SUMO inactive
COc1ccc([N+](=O)[O-])cc1NC(=O)C1CCCN1S(=O)(=O)c1cccs1 (stereo not drawn)	SUMO Mot1 rescue 418.3 (no result: pCIP destab, PHOSPHO1 inh) | Yeast Mot1 SUMO inactive
O=C(COc1ccc(-n2cnnn2)cc1)Nc1ccc(F)cc1	none (no result: pCIP destab, PHOSPHO1 inh)
CCOC(=O)C(NC(=O)c1ccc(OC)cc1)(N1CCOCC1)C(F)(F)F (stereo not drawn)	none
O=C(NCC1CCCCC1)c1cccc([N+](=O)[O-])c1	none
O=C(CSc1ccc2nnc(CCNC(=O)c3ccc(F)cc3)n2n1)NCc1ccco1	none
CCOC(=O)CCN(c1ccccc1)S(=O)(=O)c1ccc(-c2ccc(=O)[nH]n2)s1	SUMO Mot1 rescue 587.5 | Yeast Mot1 SUMO inactive
Cc1noc(C)c1S(=O)(=O)N(CC(=O)NC1CCC(C)CC1)c1ccc(C(C)C)cc1 (stereo not drawn)	none
Cc1cccc(NC(=S)NNC(=O)c2cc3c(s2)CCC(C)C3)c1C (stereo not drawn)	none
CCNC(=O)C1CC(=O)N(c2ccc(OCC)cc2)C1 (stereo not drawn)	none
COC(=NC(C)C)NC(C)C	none (no result: PvdQ inh)
CN1/C(=C\C(=O)COC(=O)c2ccc([N+](=O)[O-])o2)C(C)(C)c2ccccc21	SUMO Mot1 rescue 428.2 | Yeast Mot1 SUMO inactive
COc1ccc(OC)c(N(CC(=O)N2CCCC2)S(=O)(=O)c2ccccc2)c1	SUMO Mot1 rescue 469 | Yeast Mot1 SUMO inactive
Cc1cc(C)nc(NS(=O)(=O)c2ccc(NC(=O)c3snnc3C)cc2)n1	none
C[C@H](OC(=O)N1CCN(C(c2ccccc2)c2ccccc2)CC1)[C@@H]1O[C@@]2(C)CCC[C@H]1O2	none (no result: pCIP destab, PHOSPHO1 inh)
CC(C)CCN1C(=O)c2ccc(C(=O)N3CCCCC3)cc2C1=O	none (no result: pCIP destab, PHOSPHO1 inh)
COc1ccccc1NC(=O)N1CCN(C(=O)Nc2ccccc2OC)CC1	SUMO Mot1 rescue active (no result: HDAC3 inh) | Yeast Mot1 SUMO inactive
Cc1cc(C(=O)CSc2ncnc3ccccc23)c(C)n1C1CC1	none (no result: pCIP destab, PHOSPHO1 inh)
Cc1ccc(SCCC(=O)Nc2ccc(OCc3ccccc3)cc2)cc1	SUMO Mot1 rescue 968 | Yeast Mot1 SUMO inactive
NC(N)=Nc1nc(-c2ccccc2)c2cc(F)ccc2n1	none
Cc1ccc(C2=NN(CC(=O)NCc3cccs3)C(=O)CC2)cc1	SUMO Mot1 rescue 399 | Yeast Mot1 SUMO inactive
Cc1cc(C(=O)NNC(=O)c2ccc(C)s2)c(C)o1	SUMO Mot1 rescue 475.7 (no result: pCIP destab, PHOSPHO1 inh) | Yeast Mot1 SUMO inactive
CCOc1ccccc1N(C(=O)c1snc(C(N)=O)c1N)C(CC)C(=O)NC1CCCC1 (stereo not drawn)	SUMO Mot1 rescue 578 | Yeast Mot1 SUMO inactive
CC1Cc2ccccc2N1C(=O)Cn1c(=O)cc(O)c2ccccc21 (stereo not drawn)	SUMO Mot1 rescue 636.2 | Yeast Mot1 SUMO inactive
COc1ccc(-c2nc(CSCC(=O)NC3CCCC3)c(C)o2)cc1OC	none
CC(=O)c1ccccc1C(=O)N1CCCC(N2CCN(Cc3ccc4c(c3)OCO4)CC2)C1 (stereo not drawn)	SUMO Mot1 rescue 360 | Yeast Mot1 SUMO inactive
O=C(CCc1ccc(S(=O)(=O)NCCc2ccccc2)cc1)NCc1ccc2c(c1)OCO2	none
CC(C)(C)c1cc[n+](CC(=O)Nc2cc(C(F)(F)F)ccc2N2CCOCC2)cc1	none
O=C(C1CCCN(Cc2cccnc2)C1)N1CCCCC1 (stereo not drawn)	none
COc1ccc(NC(=O)CN(C)C(=O)c2cc(C)on2)cc1	SUMO Mot1 rescue 678 (no result: pCIP destab, PHOSPHO1 inh) | Yeast Mot1 SUMO inactive
CS(=O)(=O)N(CC(=O)Nc1ccccc1C(=O)N1CCCC1)c1ccc2c(c1)OCO2	SUMO Mot1 rescue 822 | Yeast Mot1 SUMO inactive
CSCC[C@H](NC(=O)CC(C)(C)C)c1nc2ccccc2[nH]1	SUMO Mot1 rescue 422.4 | Yeast Mot1 SUMO inactive
C=CCn1c(=N)c(C(=O)NCCCOC)cc2c(=O)n3ccccc3nc21	SUMO Mot1 rescue 603 | Yeast Mot1 SUMO inactive
O=C(CN1C(=O)C2CCCCC2C1=O)Nc1cccc([N+](=O)[O-])c1 (stereo not drawn)	none (no result: HDAC3 inh, pCIP destab, PHOSPHO1 inh)
O=C(COc1ccc(-n2cnnn2)cc1)NCCc1ccc(F)cc1	SUMO Mot1 rescue active | Yeast Mot1 SUMO inactive
O=C(NCC1CCN(Cc2ccccc2Cl)CC1)Nc1ccccc1F	SUMO Mot1 rescue 606 | Yeast Mot1 SUMO inactive
COc1ccc(NC(=O)CC(C)C)c(OC)c1	SUMO Mot1 rescue 789 | Yeast Mot1 SUMO inactive
CN(Cc1ccccc1)c1ccc(S(=O)(=O)N2CCC(C(=O)O)CC2)cc1[N+](=O)[O-]	SUMO Mot1 rescue 550 | Yeast Mot1 SUMO inactive
CCCc1nc2c(nnn2Cc2ccccc2F)c(=O)[nH]1	SUMO Mot1 rescue 386 | Yeast Mot1 SUMO inactive
COC(=O)c1cccc(NC(=O)CN(c2ccc3c(c2)OCO3)S(C)(=O)=O)c1C	SUMO Mot1 rescue active | Yeast Mot1 SUMO inactive
O=C(O)c1ccc(N=C2NC(=O)C(CO)(CO)S2)cc1	SUMO Mot1 rescue 767 | Yeast Mot1 SUMO inactive
Cc1c(NC(=O)CN2C(=O)NC(C)(c3ccc(OC(F)F)cc3)C2=O)c(=O)n(-c2ccccc2)n1C (stereo not drawn)	SUMO Mot1 rescue 378.7 (no result: pCIP destab, PHOSPHO1 inh) | Yeast Mot1 SUMO inactive
Cc1csc(CNc2ncnc3ccc(-c4ccccc4Cl)cc23)c1	SUMO Mot1 rescue active (no result: JMJD2C inh, pCIP destab, PHOSPHO1 inh) | Yeast Mot1 SUMO inactive
Cc1ccc(N(C(=O)Cn2nnc3ccccc32)C(C(=O)NC2CCCCC2)c2cn(C)nc2C)cc1 (stereo not drawn)	SUMO Mot1 rescue 834.7 | Yeast Mot1 SUMO inactive
CS(=O)(=O)Nc1cc2c3c(c1)CCC(=O)N3CCC2	none
CSc1cccc(NC(=O)c2cc(S(=O)(=O)N3CCCC3)cn2C)c1	none
S=C(Nc1ccc(Cl)cc1)N1CCN(Cc2ccccc2)CC1	SUMO Mot1 rescue 590 | Yeast Mot1 SUMO inactive
COc1ccc(S(=O)(=O)N/N=C(/C)c2ccncc2)cc1	none
CCOc1ccc(CN(C(=O)c2cccs2)C2CCS(=O)(=O)C2)cc1 (stereo not drawn)	none
O=C(N/N=C/c1ccc(Cl)s1)c1ccccc1[N+](=O)[O-]	SUMO Mot1 rescue 805.0 | Yeast Mot1 SUMO inactive
CCCC(=O)NC(C)c1nc2ccccc2[nH]1 (stereo not drawn)	SUMO Mot1 rescue 594.7 | Yeast Mot1 SUMO inactive
O=C(CNC(=O)c1cccs1)OCC(=O)c1ccc([N+](=O)[O-])cc1	none
CN(C)/C(=N\S(=O)(=O)c1ccc(F)cc1)c1ccccc1	none
Cc1csc(CNc2ncnc3ccc(-c4cccnc4)cc23)c1	none (no result: JMJD2C inh, pCIP destab, PHOSPHO1 inh)
S=C(c1ccc(N2CCOCC2)cc1)N1CCCCC1	SUMO Mot1 rescue 367 | Yeast Mot1 SUMO inactive

Assay outcomes: PubChem BioAssay, several laboratories
